In paper PMC5540273 (PLoS ONE, 2017):

Key:
Settings in all cases: concentration: 1 μM, replicates: in singlicate; n = 1
MAP3K15 = system: MAP3K15
MAP3K1 = system: MAP3K1
MAP3K2 = system: MAP3K2
MAP3K3 = system: MAP3K3
MAP3K4 = system: MAP3K4
MAP4K2 = system: MAP4K2
MAP4K3 = system: MAP4K3
MAP4K4 = system: MAP4K4
MAP4K5 = system: MAP4K5
MAPKAPK2 = system: MAPKAPK2
MAPKAPK5 = system: MAPKAPK5
MARK1 = system: MARK1
MARK2 = system: MARK2
MARK3 = system: MARK3
MARK4 = system: MARK4
MAST1 = system: MAST1
MEK1 = system: T1, MEK1
T1 construct: gene MAP2K1

MEK2 = system: T2, MEK2
T2 construct: gene MAP2K2

MEK3 = system: T3, MEK3
T3 construct: gene MAP2K3

MEK4 = system: T4, MEK4
T4 construct: gene MAP2K4
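Also: KINOMEscan kinase panel screen.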

Cn1cc(-c2[nH]c3cc(NC(=O)[C@H](N)C4CCCCC4)cc4c3c2C=NNC4=O)cn1
%Inh (MAP3K15): 52% | %Inh (MAP3K1): 35% | %Inh (MAP3K2): 98.3% | %Inh (MAP3K3): 94.8% | %Inh (MAP3K4): 9% | %Inh (MAP4K2): 97.3% | %Inh (MAP4K3): 86% | %Inh (MAP4K4): 48% | %Inh (MAP4K5): 52% | %Inh (MAPKAPK2): 0% | %Inh (MAPKAPK5): 0% | %Inh (MARK1): 83% | %Inh (MARK2): 88% | %Inh (MARK3): 88% | %Inh (MARK4): 91.8% | %Inh (MAST1): 87% | %Inh (MEK1): 65% | %Inh (MEK2): 67% | %Inh (MEK3): 46% | %Inh (MEK4): 14%

O=c1[nH]cc(-c2ccc(N3CCOCC3)cc2)c2sc(-c3cn[nH]c3)cc12 [GSK2276055]
%Inh (MAP3K15): 0% | %Inh (MAP3K1): 16% | %Inh (MAP3K2): 12% | %Inh (MAP3K3): 0% | %Inh (MAP3K4): 21% | %Inh (MAP4K2): 27% | %Inh (MAP4K3): 0% | %Inh (MAP4K4): 1% | %Inh (MAP4K5): 2% | %Inh (MAPKAPK2): 0% | %Inh (MAPKAPK5): 2% | %Inh (MARK1): 0% | %Inh (MARK2): 0% | %Inh (MARK3): 0% | %Inh (MARK4): 0% | %Inh (MAST1): 0% | %Inh (MEK1): 0% | %Inh (MEK2): 9% | %Inh (MEK3): 17% | %Inh (MEK4): 5%

O=C(O)C(F)(F)F.O=C(O)C(F)(F)F.O=c1[nH]ccc2nc(N[C@@H]3CCCNC3)nc(Nc3ccc(S(=O)(=O)N4CCOCC4)cc3)c12 [GSK2177277]
%Inh (MAP3K15): 67% | %Inh (MAP3K1): 22% | %Inh (MAP3K2): 100% | %Inh (MAP3K3): 99.9% | %Inh (MAP3K4): 0% | %Inh (MAP4K2): 100% | %Inh (MAP4K3): 99% | %Inh (MAP4K4): 97.6% | %Inh (MAP4K5): 99.8% | %Inh (MAPKAPK2): 65% | %Inh (MAPKAPK5): 61% | %Inh (MARK1): 95.3% | %Inh (MARK2): 98.2% | %Inh (MARK3): 90.5% | %Inh (MARK4): 97.1% | %Inh (MAST1): 27% | %Inh (MEK1): 96.6% | %Inh (MEK2): 91.6% | %Inh (MEK3): 99.4% | %Inh (MEK4): 99.4%

COc1cc(Nc2nccc(N3CCC(NC(=O)Nc4cccc(C(C)=O)c4)C3)n2)cc(OC)c1OC (centres unmarked) [GSK1379753]
%Inh (MAP3K15): 0% | %Inh (MAP3K1): 1% | %Inh (MAP3K2): 22% | %Inh (MAP3K3): 0% | %Inh (MAP3K4): 0% | %Inh (MAP4K2): 8% | %Inh (MAP4K3): 0% | %Inh (MAP4K4): 3% | %Inh (MAP4K5): 0% | %Inh (MAPKAPK2): 0% | %Inh (MAPKAPK5): 0% | %Inh (MARK1): 0% | %Inh (MARK2): 0% | %Inh (MARK3): 0% | %Inh (MARK4): 6% | %Inh (MAST1): 0% | %Inh (MEK1): 0% | %Inh (MEK2): 0% | %Inh (MEK3): 0% | %Inh (MEK4): 55%

CNC(=O)c1ccccc1Nc1nc(Nc2ccc(N3CCOCC3)cc2)ncc1Cl.Cl [GSK1576028]
%Inh (MAP3K15): 36% | %Inh (MAP3K1): 22% | %Inh (MAP3K2): 99.5% | %Inh (MAP3K3): 99.4% | %Inh (MAP3K4): 90.1% | %Inh (MAP4K2): 93.5% | %Inh (MAP4K3): 98.9% | %Inh (MAP4K4): 28% | %Inh (MAP4K5): 81% | %Inh (MAPKAPK2): 0% | %Inh (MAPKAPK5): 0% | %Inh (MARK1): 95.2% | %Inh (MARK2): 92.6% | %Inh (MARK3): 95.5% | %Inh (MARK4): 96.8% | %Inh (MAST1): 0% | %Inh (MEK1): 88% | %Inh (MEK2): 87% | %Inh (MEK3): 87% | %Inh (MEK4): 74%

Cc1occc1-c1ncc(OC[C@@H](N)Cc2c[nH]c3ccccc23)cc1-c1ccc2[nH]nc(C)c2c1.O=C(O)C(F)(F)F [GSK682037]
%Inh (MAP3K15): 10% | %Inh (MAP3K1): 11% | %Inh (MAP3K2): 96.9% | %Inh (MAP3K3): 98.6% | %Inh (MAP3K4): 22% | %Inh (MAP4K2): 99.3% | %Inh (MAP4K3): 99.4% | %Inh (MAP4K4): 99.2% | %Inh (MAP4K5): 99.6% | %Inh (MAPKAPK2): 0% | %Inh (MAPKAPK5): 0% | %Inh (MARK1): 44% | %Inh (MARK2): 62% | %Inh (MARK3): 68% | %Inh (MARK4): 33% | %Inh (MAST1): 35% | %Inh (MEK1): 7% | %Inh (MEK2): 0% | %Inh (MEK3): 90.7% | %Inh (MEK4): 43%

Clc1ccc(-c2nn3ncccc3c2-c2ccnc(Nc3ccc4c(c3)OCCO4)n2)cc1 [GW829116]
%Inh (MAP3K15): 0% | %Inh (MAP3K1): 0% | %Inh (MAP3K2): 7% | %Inh (MAP3K3): 2% | %Inh (MAP3K4): 0% | %Inh (MAP4K2): 0% | %Inh (MAP4K3): 0% | %Inh (MAP4K4): 12% | %Inh (MAP4K5): 0% | %Inh (MAPKAPK2): 0% | %Inh (MAPKAPK5): 0% | %Inh (MARK1): 0% | %Inh (MARK2): 0% | %Inh (MARK3): 20% | %Inh (MARK4): 0% | %Inh (MAST1): 0% | %Inh (MEK1): 6% | %Inh (MEK2): 27% | %Inh (MEK3): 14% | %Inh (MEK4): 1%

Cc1ccc(S(=O)(=O)Nc2ccc(Nc3nccc(Nc4cccc5[nH]ncc45)n3)cc2)cc1 [GSK581271]
%Inh (MAP3K15): 0% | %Inh (MAP3K1): 5% | %Inh (MAP3K2): 3% | %Inh (MAP3K3): 0% | %Inh (MAP3K4): 7% | %Inh (MAP4K2): 0% | %Inh (MAP4K3): 34% | %Inh (MAP4K4): 0% | %Inh (MAP4K5): 0% | %Inh (MAPKAPK2): 0% | %Inh (MAPKAPK5): 0% | %Inh (MARK1): 0% | %Inh (MARK2): 0% | %Inh (MARK3): 0% | %Inh (MARK4): 7% | %Inh (MAST1): 7% | %Inh (MEK1): 0% | %Inh (MEK2): 0% | %Inh (MEK3): 0% | %Inh (MEK4): 10%

Cl.Cl.NCC(C(=O)Nc1cc(Br)c(-c2ccnc3[nH]ccc23)s1)c1ccccc1 (centres unmarked) [GSK1269851]
%Inh (MAP3K15): 0% | %Inh (MAP3K1): 17% | %Inh (MAP3K2): 13% | %Inh (MAP3K3): 0% | %Inh (MAP3K4): 63% | %Inh (MAP4K2): 13% | %Inh (MAP4K3): 0% | %Inh (MAP4K4): 20% | %Inh (MAP4K5): 0% | %Inh (MAPKAPK2): 0% | %Inh (MAPKAPK5): 0% | %Inh (MARK1): 0% | %Inh (MARK2): 55% | %Inh (MARK3): 0% | %Inh (MARK4): 0% | %Inh (MAST1): 13% | %Inh (MEK1): 1% | %Inh (MEK2): 0% | %Inh (MEK3): 50% | %Inh (MEK4): 11%

O=C(Nc1cccc(-c2nn3ncccc3c2-c2ccnc(Nc3ccccc3)n2)c1)c1c(F)cccc1F [GSK198271]
%Inh (MAP3K15): 0% | %Inh (MAP3K1): 3% | %Inh (MAP3K2): 35% | %Inh (MAP3K3): 0% | %Inh (MAP3K4): 35% | %Inh (MAP4K2): 0% | %Inh (MAP4K3): 33% | %Inh (MAP4K4): 33% | %Inh (MAP4K5): 84% | %Inh (MAPKAPK2): 24% | %Inh (MAPKAPK5): 0% | %Inh (MARK1): 0% | %Inh (MARK2): 0% | %Inh (MARK3): 0% | %Inh (MARK4): 0% | %Inh (MAST1): 0% | %Inh (MEK1): 70% | %Inh (MEK2): 77% | %Inh (MEK3): 3% | %Inh (MEK4): 39%
